Assay results: the supplement of paper PMC10681739

Experiments:
ETS1 = target: T1, ETS1 (UniProt P14921); experiment: ETS1 binding intensity (PBM fluorescence), ETS1 alone (arbitrary fluorescence units); higher = stronger binding; conditions: ETS1 concentration 1 nM; RUNX1 concentration 0 nM
T1 sequence: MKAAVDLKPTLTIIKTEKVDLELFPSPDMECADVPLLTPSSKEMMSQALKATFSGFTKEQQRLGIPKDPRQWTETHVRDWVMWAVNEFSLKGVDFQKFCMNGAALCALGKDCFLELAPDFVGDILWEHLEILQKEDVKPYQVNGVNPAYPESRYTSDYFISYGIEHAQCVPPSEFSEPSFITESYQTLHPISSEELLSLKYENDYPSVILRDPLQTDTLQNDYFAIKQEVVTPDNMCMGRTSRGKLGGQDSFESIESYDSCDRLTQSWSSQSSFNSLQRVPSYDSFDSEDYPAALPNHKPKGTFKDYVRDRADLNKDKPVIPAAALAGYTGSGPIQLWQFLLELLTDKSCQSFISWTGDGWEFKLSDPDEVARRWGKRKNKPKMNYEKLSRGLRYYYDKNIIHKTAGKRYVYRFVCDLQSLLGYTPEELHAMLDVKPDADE

RUNX1 [1] = target: RUNX1 (UniProt Q01196); experiment: RUNX1 binding intensity (PBM fluorescence), RUNX1 alone (arbitrary fluorescence units); higher = stronger binding; conditions: RUNX1 concentration 2 nM; ETS1 concentration 0 nM
Sequence of RUNX1 (Q01196 whole entry): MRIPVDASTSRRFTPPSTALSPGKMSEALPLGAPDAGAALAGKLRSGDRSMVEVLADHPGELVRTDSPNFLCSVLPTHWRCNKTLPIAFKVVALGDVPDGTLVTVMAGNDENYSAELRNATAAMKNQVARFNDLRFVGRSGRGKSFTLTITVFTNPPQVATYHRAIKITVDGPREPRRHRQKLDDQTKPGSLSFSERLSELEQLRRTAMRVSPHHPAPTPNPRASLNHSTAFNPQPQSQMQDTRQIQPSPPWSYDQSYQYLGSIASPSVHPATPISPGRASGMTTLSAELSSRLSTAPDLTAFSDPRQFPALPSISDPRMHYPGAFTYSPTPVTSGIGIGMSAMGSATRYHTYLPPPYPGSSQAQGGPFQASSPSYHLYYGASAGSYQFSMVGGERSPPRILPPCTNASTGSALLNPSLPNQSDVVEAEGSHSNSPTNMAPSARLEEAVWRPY
Procedure: (§1)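 Cooperative gcPBM on 36-bp genomic probes with neighbouring ETS1 and RUNX1 sites. Recombinant human RUNX1 (2 nM) was incubated alone or with ETS1 (25 nM) and detected with anti-RUNX1 antibody plus Alexa488 secondary. Values are medians over 4 replicate spots; the RUNX1+ETS1 data were normalised to the RUNX1-only data. The probes sit in constant array flanks that are not printed.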

RUNX1 [2] = target: RUNX1 (UniProt Q01196); experiment: RUNX1 binding intensity (PBM fluorescence) in presence of ETS1, normalised to RUNX1-only experiment (arbitrary fluorescence units); higher = stronger binding; conditions: RUNX1 concentration 2 nM; ETS1 concentration 25 nM
Procedure: as §1
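Throughout, for RUNX1 binding intensity (PBM fluorescence) in presence of ETS1, normalised to RUNX1-only experiment: Full-length recombinant human ETS1 or RUNX1 bound to double-stranded 36-bp genomic probes on microarrays, detected by protein-specific primary antibody and Alexa488 secondary, spot fluorescence as median of four replicate spots.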
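Throughout, for RUNX1 binding intensity (PBM fluorescence), RUNX1 alone: Full-length recombinant human RUNX1 bound to double-stranded 36-bp genomic probes on a high-density microarray, scored as Alexa488 fluorescence per spot via anti-RUNX1 antibody, median of four replicate spots.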

Row | Sequence | ETS1 binding intensity (ETS1) | RUNX1 binding intensity (RUNX1 [1]) | RUNX1 binding intensity (RUNX1 [2])
1 | GAACCTGGGAGGCGGAAGTTGCGGTTAGCCGAGATC | 6030 | 13500 | 56300
2 | TACTAGTTTGGGGCATCCTGTGGTATAGGGGAAGCA | 4100 | 797 | 1080
3 | GGTGCCTGGGGAGGATGTGGGCTGACTGGGAGGGGT | 870 | 869 | 974
4 | AATCTGAAACAGGAAATAAGTCTGTGGTTGTGTGTT | 7070 | 833 | 1540
5 | CTACTTTCCGGTCAACGCGGCCTGCGGTACCACCTC | 438 | 1160 | 2720
6 | GTGGCTATGGGAAGTGGGGTGCGGTTTCTGCCGGGG | 554 | 1340 | 1670
7 | GCGGAGGGAAGCGGAAATACTTGCGGTGGGGGCGAC | 3700 | 898 | 2210
8 | GAAAAAAATGAGCTTCCTTTAACCACAACTGTATTA | 508 | 1350 | 2340
9 | AACAGTTGCATAGGAAGTGGTCAGCTCTCCTCCACC | 1260 | 828 | 999
10 | CTCTCACTTCCCGTGTGAGAAAAACCACAGAAAAGC | 651 | 1890 | 4200
11 | GCCGGAAGCCACGCAGGGCCACGTCTGCGGTTCTGA | 976 | 826 | 1220
12 | TGGCAGAGCACATCCTGTGCGGTTTTCAGTTTTGCT | 1120 | 2600 | 5430
13 | GCAGTCAGAAGGTGCGGATGCGGTAAGGTATGCGCT | 1130 | 835 | 1270
14 | ATGTCTTCCTGTACAGGAACTGGGTCCCAGCCGCAG | 4120 | 745 | 1510
15 | GAGGAACCCAAAGTAGGATGTGGTTTTGCAATTGGA | 757 | 1020 | 1770
16 | GACAGACCTTAGGAAGTCGCGGTTTCATCAGGGCTT | 422 | 916 | 1220
17 | GGACAAAACATCATAGGAAGTGGGTTTTGGGGTGAG | 1500 | 761 | 914
18 | CCAGCCACTTCCGCTCGTCCGCCTAATACCGCGCCT | 2130 | 1420 | 4930
19 | TGCCACCTGCTTCCTGCCTGTGTAGCCACAAGGGAC | 783 | 910 | 1600
20 | TGTGTATGAGAACGGATATAGGTGGTTTTATAAGGA | 1890 | 756 | 941
21 | AGCTCCACCGGAAACGGCCTGGCCGCAGCCAATCAG | 7110 | 806 | 2450
22 | CCCGGCCACTTCCGCCTATTGCGGGCGTCGGCTAGG | 1440 | 745 | 4310
23 | GCGCCCTCCAGGAAACGCCGCGGTTTACTGTCTGCC | 1120 | 912 | 1910
